Experimental data published in PubChem BioAssay.
Potency and affinity values are given separately. Active and inactive are the calls of the source. How the calls were made is not given here.

Molecular target: Plasmodium falciparum protein kinase 6 (PK6, PF3D7_1337100) (UniProt Q8IDW1)
Assay: PfPK6 kinase inhibitors, biochemical, TCAMS library (AID 1159586)
Conditions: recombinant PfPK6, Kinase-Glo ATP depletion luminescence

Chain of Plasmodium falciparum protein kinase 6 (PK6, PF3D7_1337100) (Q8IDW1 1-305): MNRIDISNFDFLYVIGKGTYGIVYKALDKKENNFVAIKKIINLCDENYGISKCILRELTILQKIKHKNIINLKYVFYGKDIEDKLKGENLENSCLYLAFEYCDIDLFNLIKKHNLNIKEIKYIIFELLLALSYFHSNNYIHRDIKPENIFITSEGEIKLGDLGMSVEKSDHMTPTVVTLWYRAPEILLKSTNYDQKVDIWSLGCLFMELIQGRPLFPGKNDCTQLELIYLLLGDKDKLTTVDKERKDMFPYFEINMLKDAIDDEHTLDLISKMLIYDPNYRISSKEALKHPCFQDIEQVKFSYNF

outcome, inactive:
CC(C)N1CCN(C(CN2CCN(CCCOc3ccccc3-c3ccccc3)CC2)c2ccc(F)cc2)CC1 (centres undefined)
Cc1cc(OCCCN2CCC(NS(=O)(=O)c3cc(Br)c(Cl)s3)CC2)c2ccccc2n1
Cc1nnsc1C(=O)Nc1ccc(-c2ccc(-c3nc4c(C)cccc4[nH]3)s2)cc1
CN(C)CCCNc1ncnc2c1[nH]c1ccc(Cl)cc12
Cc1cc(N)cc2[nH]c(-c3ccc(N)cc3)nc12
O=C(Nc1cccc(CN2CCN(C(=O)c3cccc(F)c3)CC2)c1)c1cccs1
OCCN1CCN(C(=S)Nc2ccccc2)CC1
CC(=O)Oc1c(C2CCN(CCCCNC(=O)c3ccc(NC(=O)c4ccc(Cl)cc4)cc3)CC2)ccc2ccccc12
CCOC(=O)c1c(CNc2ccncc2)n(C)c2cc(Br)c(OC(C)=O)cc12
O=C(Nc1ccccc1N1CCOCC1)c1ncoc1-c1ccccc1C(F)(F)F
Cc1nc(-c2cccc(Nc3nccc(NCC(O)c4ccc(C(F)(F)F)cc4)n3)c2)cs1 (centres undefined)
OCc1c(Cl)cc(Cl)cc1CNCCCNc1nc2ccccc2[nH]1
COC(=O)c1cccc(CNCc2cccc(-c3cccc(-c4nc5ccc(F)cc5[nH]4)c3)c2)c1
CC(C)(C)c1ccc(OC(=O)c2ccc(NC(=O)N[C@@H](Cc3ccc(O)cc3)C(=O)NC3CCN(Cc4ccc(O)cc4)C3)cc2)cc1 (some centres undefined)
CN1CCC(N(Cc2ccc(-c3ccc(C(F)(F)F)cc3)cc2)C(=O)Cn2cc(Cc3cnn(C)c3)c(=O)nc2SCc2cccc(F)c2F)CC1
c1ccc2c(CNc3ccnc(NCc4cccc5ccccc45)n3)cccc2c1
O=C(Nc1cccc(CN2CCN(Cc3ccc(O)cc3)CC2)c1)c1cc2ccccc2s1
CC(=O)Nc1ccc(C(=O)Nc2ccc(-c3csc(-c4nc5ccccc5[nH]4)c3)cc2)cn1
CC1(C)N=C(N)N=C(N)N1OCc1ccc(-c2ccccc2)cc1
Cc1ccc2c(NN=Cc3cccc(Cl)c3)cc(C)nc2c1
COc1ccc2nccc([C@@H](O)CN3CCC(NCc4cc5cc(C)ccc5s4)CC3)c2c1
Cc1cccc2sc(N(CCCn3ccnc3)C(=O)C=Cc3cccs3)nc12
O=C(NCCCCN1CCC(c2ccc3c(c2OCC(O)c2ccc(Cl)cc2)CCCC3)CC1)c1ccc(-c2ccc(C(F)(F)F)cc2)cc1 (centres undefined)
OC(CNCCc1ccccc1)Cn1c2ccc(Cl)cc2c2cc(Cl)ccc21 (centres undefined)
Cc1cc(N(C)C2CCN(CC3CCCCC3)C2)nc(Nc2ccc(Cl)cc2)n1 (centres undefined)
COc1ccc(CN2CCC(NCc3ccc(C(F)(F)F)cc3)CC2)cc1
O=C(Cc1ccccc1)NC(CCN1CCC(N(C2CC2)S(=O)(=O)c2cccc(C(F)(F)F)c2)CC1)c1ccc(Cl)c(Cl)c1 (centres undefined)
COc1cccc(C(=O)NC(c2ccc(Cl)cc2Cl)c2cc(Cl)c3cccnc3c2O)c1 (centres undefined)
O=C(Nc1ccc(N2CCN(C(=O)C=Cc3ccccc3)CC2)c(Cl)c1)c1ccc([N+](=O)[O-])o1
CCCN1CCN(CCCNC(=O)c2cc3c(-c4ccc(Cl)cc4)nn(C)c3s2)CC1
Cn1nccc1C(=O)NCCNCc1ccc(-c2ccc(-c3nc4ccc(F)cc4[nH]3)cc2)cc1
O=C(Nc1ccc(Cl)c(-c2nc3ccccc3[nH]2)c1)c1ccc(-c2ccc(Cl)cc2)o1
COc1cc(N(Cc2ccccc2C)S(=O)(=O)Cc2ccccc2[N+](=O)[O-])c(OC)cc1Cl
Cc1onc(-c2ccccc2)c1C(=O)Nc1nc(-c2ccccn2)nc2ccsc12
N#Cc1cc(C(=O)Nc2ccccc2)c(N)nc1SCC(=O)Nc1ccc(Br)cc1
O=C(Nc1ccc(Oc2ccccc2)cc1)N[C@H]1CCN(Cc2ccc(OCCCN3CCCCC3)cc2)C1
CCOC(=O)NC1=NC(C)(C)N(OCCCOc2cc(Cl)c(Cl)cc2Cl)C(N)=N1
Cc1ccc(/C=C/C(=O)NC2CCC(N3CCC(c4ccccc4C)CC3)CC2)cc1F (centres undefined)
Cc1ccc(CNC(=O)[C@H](CCCN)Nc2cc(C)nc(NCC3CCCCC3)n2)cc1
